Measured values from PubChem BioAssay (Tox21).
Values without a mark were called inactive. Records with an inconclusive call do not appear. Entries that show only a call come without a potency. Active and inactive are the calls of the source. Unless noted, calls follow the shape of the full dose curve.

Tests used:
[1] = qHTS assay to identify small molecule agonists of the sonic hedgehog signaling (Shh) pathway (AID 1259368);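 also: NIH/3T3-derived 3T3Gli1-Luc cells carrying a stable Gli1-driven firefly luciferase reporter; series mostly up to about 92 µM; nearly all actives have a fitted effect of over 15% in size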
Summary of the method: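 Luminescence was read after 30 min at room temperature with luciferase reagent. Before that, 3T3Gli1-Luc cells (NIH/3T3 clone, stable Gli1-Luc reporter; 2,000/well) were exposed to compounds for 24 hr at 37C, 5% CO2, compounds being added 4 hr post-plating.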

[2] = qHTS assay to identify small molecule antagonists of the sonic hedgehog signaling (Shh) pathway (AID 1259369); also: nearly all actives have a fitted effect of over 45% in size; also: potency is read from the fitted curve at half-maximal effect
Summary of the method: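 Antagonist mode: compound added to 3T3 Gli1-Luc cells followed by conditioned-medium stimulation, 24 h at 37 C, 5% CO2. Inhibition taken as loss of Gli1-driven luciferase luminescence.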

[3] = target: Estrogen receptor beta (Homo sapiens) (UniProt Q92731); test: qHTS assay to identify small molecule agonists of the estrogen receptor beta (ER-beta) signaling pathway (AID 1259377; active = well fitted activation curve with a large enough effect in the signal ratio in the repeat runs, not every such curve was filed as active; the % refers to the signal ratio)
Summary of the method: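 Measured by fluorescence intensity from a B/G FRET beta-lactamase substrate (2 h, room temperature) in ER-beta-UAS-bla HEK293T cells treated with DMSO-dissolved compounds for 16 hr at 37C and 5% CO2.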

[4] = target: Estrogen receptor beta (Homo sapiens) (UniProt Q92731); test: qHTS assay to identify small molecule antagonists of the estrogen receptor beta (ER-beta) signaling pathway (AID 1259378; active = well fitted inhibition curve with a large enough effect in the signal ratio in the repeat runs, not every such curve was filed as active; the % refers to the signal ratio)
Summary of the method: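 Antagonist mode: compounds added to beta-lactamase reporter HEK293T ER-beta-UAS cells stimulated with E2 (1nM final), 16 hr at 37C. LiveBLAzer B/G FRET substrate, 2 hours room temperature, fluorescence read-out.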

[5] = qHTS assay to identify small molecule agonists of the androgen receptor (AR) signaling pathway in the presence of an antagonist - cell viability counter screen (AID 1259379; active = well fitted curve in the direction sought with a large enough effect in the repeat runs; an effect the other way counts as inactive or inconclusive;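 also: MDA-kb2 human breast cancer cells carrying an MMTV luciferase reporter; series mostly up to about 92 µM; nearly all actives have a fitted effect of over 25% in size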)
Summary of the method: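 Cytotoxicity counter-screen run in the same wells as the nilutamide-challenged (3.0 µM final) AR agonist assay in MDA-kb2 cells. Compounds tested at 15 concentrations for 16 h, 37 °C without CO2; CellTiter-Fluor fluorescence read.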

[6] = qHTS assay to identify small molecule antagonists of the estrogen receptor beta (ER-beta) signaling pathway - cell viability counter screen (AID 1259382; active = well fitted curve in the direction sought with a large enough effect in the repeat runs; an effect the other way counts as inactive or inconclusive;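 also: HEK293T cells carrying ER-beta-UAS-bla reporter stimulated with estradiol; series mostly up to about 92 µM; nearly all actives have a fitted effect of over 55% in size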)
Summary of the method: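 Cytotoxicity was measured in the same wells by CellTiter-Glo luminescence after 30 min at room temperature. Cells were ER-beta-bla HEK293T in charcoal-stripped serum, given compound together with 1 nM E2 and incubated 16 h at 37C.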

[7] = qHTS assay to identify small molecule agonists or antagonists of the thyroid stimulating hormone receptor (TSHR) signaling pathway - wild type cell line counter screen (AID 1259384)
Summary of the method: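 Counter screen in untransfected Hek293: compounds (15-point titration, triplicate) plus phosphodiesterase inhibitor Ro20-1724 added after 18 h plating; 30 min RT. Intracellular cAMP via competitive d2/cryptate immunoassay, 1 h incubation.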

[8] = qHTS assay to identify small molecule agonists of the estrogen receptor alpha (ER-alpha) signaling pathway in the presence of an antagonist - cell viability counter screen (AID 1259386; active = well fitted curve in the direction sought with a large enough effect in the repeat runs; an effect the other way counts as inactive or inconclusive; also: series mostly up to about 92 µM; nearly all actives have a fitted effect of over 30% in size)
Summary of the method: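 Compounds tested at 15 concentrations for 22 h at 37C alongside 10.0nM (final) ICI-182,780 antagonist, in VM7Luc4E2 cells grown in phenol red-free, charcoal-stripped medium. Viability read by CellTiter-Fluor fluorescence after 1 h reagent incubation.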

[9] = target: Progesterone receptor (Homo sapiens) (UniProt P06401); test: qHTS assay to identify small molecule agonists of the progesterone receptor (PR) signaling pathway (AID 1346784); also: nearly all actives have a fitted effect of over 30% in size
Summary of the method: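 The screen uses PR-UAS-bla HEK 293T cells in charcoal-stripped serum (2%). Compounds are applied for 16 hr at 37C after a 6 hr pre-incubation, and reporter activity is detected with a FRET beta-lactamase substrate after 2 hr at room temperature.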

[10] = qHTS assay to identify small molecule agonists of the progesterone receptor (PR) signaling pathway - cell viability counter screen (AID 1346799); also: nearly all actives have a fitted effect of over 45% in size
Summary of the method: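 Viability was scored by ATP luminescence (CellTiter-Glo, 30 min, room temperature) in the same wells used for the reporter readout, after 16 hr compound exposure of PR-UAS-bla HEK293T cells.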

[11] = qHTS assay to identify small molecule antagonists of the TGF-beta/Smad signaling pathway - cell viability counter screen (AID 1346824; active = well fitted curve in the direction sought with a large enough effect in the repeat runs; an effect the other way counts as inactive or inconclusive; also: nearly all actives have a fitted effect of over 50% in size)
Summary of the method: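 Cytotoxicity counter-screen run in the same wells as the beta-lactamase Smad reporter read: CellTiter-Glo luminescence after 30 min at room temperature. HEK 293T SBE-bla cells had 5 hr compound exposure at 37 C with TGF-beta1 (0.25 ng/mL stock).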

[12] = qHTS assay to identify small molecule agonists of the TGF-beta/Smad signaling pathway - cell viability counter screen (AID 1346829; active = well fitted curve in the direction sought with a large enough effect in the repeat runs; an effect the other way counts as inactive or inconclusive; also: top concentration of the series differs between compounds; nearly all actives have a fitted effect of over 45% in size)
Summary of the method: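 Cytotoxicity counter screen: CellTiter-Glo luminescence (30 min, room temperature) measured in the SBE-bla HEK 293T reporter wells after 5 hr compound treatment at 37 C and the 2 hr substrate step.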

[13] = qHTS assay to identify small molecule agonists of the TGF-beta/Smad signaling pathway (AID 1346859; active = well fitted activation curve with a large enough effect in the signal ratio in the repeat runs, not every such curve was filed as active; the % refers to the signal ratio; also: series mostly up to about 77 µM)
Summary of the method: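 Dual-wavelength fluorescence (460/530 nm emission) quantified beta-lactamase expression under the Smad binding element in HEK 293T cells following 5 hr compound treatment at 37 C.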

[14] = target: Thyrotropin receptor (Homo sapiens) (UniProt P16473); test: qHTS assay to identify small molecule antagonists of the thyroid stimulating hormone receptor (TSHR) signaling pathway (AID 1259385); also: nearly all actives have a fitted effect of over 20% in size
Summary of the method: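 Antagonist mode: compound-treated TSHR-expressing HEK293 cells were stimulated with 1.5 ng/mL TSH (final) in presence of Ro20-1724 for 30 min at RT. HTRF cAMP detection after 1 h; each compound tested at 15 concentrations, triplicate.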

[15] = target: Progesterone receptor (Homo sapiens) (UniProt P06401); test: qHTS assay to identify small molecule antagonists of the progesterone receptor (PR) signaling pathway (AID 1346795; active = well fitted inhibition curve with a large enough effect in the signal ratio in the repeat runs, not every such curve was filed as active; the % refers to the signal ratio)
Summary of the method: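 After 6 hr plating at 37C in 2% stripped-serum medium, PR-UAS-bla HEK293T cells got compounds, then 1 nM R5020. Sixteen hours later, LiveBLAzer substrate was applied for 2 hr at room temperature and fluorescence was recorded.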

[16] = target: Thyrotropin-releasing hormone receptor (Homo sapiens) (UniProt P34981); test: qHTS assay to identify small molecule antagonists of the thyrotropin-releasing hormone receptor (TRHR) signaling pathway (AID 1346877; active = well fitted inhibition curve with a large enough effect in the repeat runs, not every such curve was filed as active; also: series mostly up to about 51 µM)
Summary of the method: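 Antagonist mode: after a 5 min room-temperature compound exposure, cells were stimulated with 1 nM (final) TRH. Dye-loaded TRHR-HEK293 cells were used, and calcium-dependent fluorescence was followed for 3 min, with 15-point titrations run in triplicate.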

[17] = qHTS assay to identify small molecule agonists of the estrogen receptor beta (ER-beta) signaling pathway - cell viability counter screen (AID 1259380; active = well fitted curve in the direction sought with a large enough effect in the repeat runs; an effect the other way counts as inactive or inconclusive; also: nearly all actives have a fitted effect of over 30% in size)
Summary of the method: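 Cell viability counter screen: CellTiter-Glo luminescence (30 min, room temperature) measured in the same wells as the beta-lactamase readout, after 16 hr compound exposure at 37C of ER-beta-bla HEK293T cells in 2% charcoal-stripped FBS medium.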

[18] = target: Estrogen receptor (Homo sapiens) (UniProt P03372); test: qHTS assay to identify small molecule agonists of the estrogen receptor alpha (ER-alpha) signaling pathway in the presence of an antagonist (AID 1259383); also: top concentration of the series differs between compounds; nearly all actives have a fitted effect of over 15% in size
Summary of the method: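 Agonist-mode confirmation run in the presence of 10.0nM (final) ICI-182,780 antagonist. The reporter was ERE-driven luciferase in VM7Luc4E2 cells, grown in charcoal-stripped serum. Cells were exposed to 15-concentration compound series for 22hr, then ONE-Glo luminescence was read.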

[19] = target: Androgen receptor (Homo sapiens) (UniProt P10275); test: qHTS assay to identify small molecule agonists of the androgen receptor (AR) signaling pathway in the presence of an antagonist (AID 1259381); also: nearly all actives have a fitted effect of over 15% in size
Summary of the method: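 Agonist-mode confirmation run against 3.0 uM final nilutamide: compounds titrated at 15 concentrations onto MDA-kb2 MMTV-luciferase reporter cells. Luminescence measured with ONE-Glo following 16 hr incubation, 37C, 0% CO2.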

[20] = qHTS assay to identify small molecule antagonists of the progesterone receptor (PR) signaling pathway - cell viability counter screen (AID 1346798; active = well fitted curve in the direction sought with a large enough effect in the repeat runs; an effect the other way counts as inactive or inconclusive; also: series mostly up to about 92 µM; nearly all actives have a fitted effect of over 50% in size)
Summary of the method: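 Viability was determined by ATP-based luminescence (CellTiter-Glo) in PR-UAS-bla HEK293T cells cultured in 2% charcoal-stripped serum and incubated 16 hr with compounds under R5020 stimulation.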

Progesterone receptor (Homo sapiens), sequence (P06401 whole entry, looked up): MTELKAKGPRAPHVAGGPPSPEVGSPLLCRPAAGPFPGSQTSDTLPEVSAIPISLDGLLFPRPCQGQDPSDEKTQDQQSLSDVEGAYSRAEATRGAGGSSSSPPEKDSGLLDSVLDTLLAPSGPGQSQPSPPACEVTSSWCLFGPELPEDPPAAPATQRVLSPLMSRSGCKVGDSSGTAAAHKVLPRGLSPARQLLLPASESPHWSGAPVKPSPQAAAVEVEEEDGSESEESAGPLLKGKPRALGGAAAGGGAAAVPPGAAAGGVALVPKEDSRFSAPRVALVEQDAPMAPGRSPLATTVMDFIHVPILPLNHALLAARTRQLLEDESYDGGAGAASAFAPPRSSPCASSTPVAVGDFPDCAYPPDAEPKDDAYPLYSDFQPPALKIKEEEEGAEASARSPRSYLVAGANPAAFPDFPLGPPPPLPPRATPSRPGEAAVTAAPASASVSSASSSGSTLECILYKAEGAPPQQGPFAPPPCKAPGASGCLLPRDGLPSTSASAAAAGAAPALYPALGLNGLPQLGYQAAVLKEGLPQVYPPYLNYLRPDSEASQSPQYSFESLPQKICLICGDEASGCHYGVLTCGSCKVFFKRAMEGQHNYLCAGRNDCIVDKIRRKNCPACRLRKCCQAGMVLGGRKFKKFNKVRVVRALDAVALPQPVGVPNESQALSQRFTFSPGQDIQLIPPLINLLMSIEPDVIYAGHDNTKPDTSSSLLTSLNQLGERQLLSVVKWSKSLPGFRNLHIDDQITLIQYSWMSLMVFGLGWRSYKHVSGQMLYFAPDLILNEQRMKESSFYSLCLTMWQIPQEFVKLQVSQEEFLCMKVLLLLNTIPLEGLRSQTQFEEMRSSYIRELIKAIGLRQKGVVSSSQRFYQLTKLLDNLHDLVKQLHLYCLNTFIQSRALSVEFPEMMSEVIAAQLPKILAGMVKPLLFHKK
Thyrotropin receptor (Homo sapiens), sequence (P16473 whole entry, looked up): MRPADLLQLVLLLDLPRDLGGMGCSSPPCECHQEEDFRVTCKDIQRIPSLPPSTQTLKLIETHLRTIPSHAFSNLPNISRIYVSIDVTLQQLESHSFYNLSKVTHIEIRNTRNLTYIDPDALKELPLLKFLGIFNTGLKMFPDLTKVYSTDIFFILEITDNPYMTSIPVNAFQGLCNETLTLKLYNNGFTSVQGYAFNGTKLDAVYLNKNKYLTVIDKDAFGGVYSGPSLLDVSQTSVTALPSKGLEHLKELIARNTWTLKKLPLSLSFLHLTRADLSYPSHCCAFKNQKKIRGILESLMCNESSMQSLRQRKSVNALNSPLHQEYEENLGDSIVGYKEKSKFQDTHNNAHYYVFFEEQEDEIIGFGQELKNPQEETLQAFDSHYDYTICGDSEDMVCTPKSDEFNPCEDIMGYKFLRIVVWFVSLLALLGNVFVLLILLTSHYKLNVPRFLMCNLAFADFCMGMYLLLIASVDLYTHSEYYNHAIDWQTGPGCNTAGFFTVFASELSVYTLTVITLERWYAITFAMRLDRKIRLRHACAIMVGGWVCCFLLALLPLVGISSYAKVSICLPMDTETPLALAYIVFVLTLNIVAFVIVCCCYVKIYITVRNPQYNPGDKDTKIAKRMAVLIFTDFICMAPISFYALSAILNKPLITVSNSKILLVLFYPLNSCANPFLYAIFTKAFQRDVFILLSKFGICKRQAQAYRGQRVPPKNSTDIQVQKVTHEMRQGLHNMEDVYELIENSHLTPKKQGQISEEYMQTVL
Estrogen receptor (Homo sapiens), sequence (P03372 whole entry, looked up): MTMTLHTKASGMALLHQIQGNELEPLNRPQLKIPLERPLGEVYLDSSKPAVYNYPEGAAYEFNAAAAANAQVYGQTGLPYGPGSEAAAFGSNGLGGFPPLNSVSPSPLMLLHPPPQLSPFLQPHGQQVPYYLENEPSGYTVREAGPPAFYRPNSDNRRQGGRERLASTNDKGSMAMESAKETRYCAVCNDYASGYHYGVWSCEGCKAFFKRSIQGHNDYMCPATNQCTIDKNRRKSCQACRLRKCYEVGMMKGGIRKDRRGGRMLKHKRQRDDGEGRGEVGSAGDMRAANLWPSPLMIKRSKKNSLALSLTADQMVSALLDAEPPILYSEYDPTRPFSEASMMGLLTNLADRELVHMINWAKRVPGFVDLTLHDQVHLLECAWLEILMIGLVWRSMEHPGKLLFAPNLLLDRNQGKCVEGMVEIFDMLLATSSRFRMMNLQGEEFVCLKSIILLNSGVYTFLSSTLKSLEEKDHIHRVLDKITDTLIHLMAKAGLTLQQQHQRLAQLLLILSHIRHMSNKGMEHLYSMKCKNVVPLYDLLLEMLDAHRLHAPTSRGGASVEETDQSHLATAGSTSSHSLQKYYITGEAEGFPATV
Estrogen receptor beta (Homo sapiens), sequence (Q92731 whole entry, looked up): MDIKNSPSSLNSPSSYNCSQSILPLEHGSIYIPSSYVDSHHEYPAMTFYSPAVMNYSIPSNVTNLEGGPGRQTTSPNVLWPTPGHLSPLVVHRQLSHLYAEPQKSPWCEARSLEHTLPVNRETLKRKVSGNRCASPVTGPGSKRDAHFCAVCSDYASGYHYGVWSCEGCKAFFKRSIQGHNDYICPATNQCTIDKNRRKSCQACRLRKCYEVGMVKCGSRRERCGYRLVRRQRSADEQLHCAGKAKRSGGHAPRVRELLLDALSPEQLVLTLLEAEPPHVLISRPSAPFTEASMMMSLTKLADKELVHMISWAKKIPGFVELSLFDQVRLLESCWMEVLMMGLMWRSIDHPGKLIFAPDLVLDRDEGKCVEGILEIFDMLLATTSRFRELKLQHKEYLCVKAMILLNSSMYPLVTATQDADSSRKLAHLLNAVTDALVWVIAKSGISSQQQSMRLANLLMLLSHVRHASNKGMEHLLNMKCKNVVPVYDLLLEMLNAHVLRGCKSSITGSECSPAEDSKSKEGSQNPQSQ
Thyrotropin-releasing hormone receptor (Homo sapiens), sequence (P34981 whole entry, looked up): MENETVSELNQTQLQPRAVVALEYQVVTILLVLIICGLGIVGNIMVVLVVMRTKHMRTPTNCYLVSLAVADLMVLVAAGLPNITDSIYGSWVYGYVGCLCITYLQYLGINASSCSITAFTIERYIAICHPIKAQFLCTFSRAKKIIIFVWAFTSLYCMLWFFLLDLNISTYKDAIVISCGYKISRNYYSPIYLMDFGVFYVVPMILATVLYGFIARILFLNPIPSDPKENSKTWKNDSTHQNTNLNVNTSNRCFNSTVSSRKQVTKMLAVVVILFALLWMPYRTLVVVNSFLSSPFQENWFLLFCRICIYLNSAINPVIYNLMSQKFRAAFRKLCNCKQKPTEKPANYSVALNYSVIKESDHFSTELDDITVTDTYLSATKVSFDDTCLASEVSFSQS
Androgen receptor (Homo sapiens), sequence (P10275 whole entry, looked up): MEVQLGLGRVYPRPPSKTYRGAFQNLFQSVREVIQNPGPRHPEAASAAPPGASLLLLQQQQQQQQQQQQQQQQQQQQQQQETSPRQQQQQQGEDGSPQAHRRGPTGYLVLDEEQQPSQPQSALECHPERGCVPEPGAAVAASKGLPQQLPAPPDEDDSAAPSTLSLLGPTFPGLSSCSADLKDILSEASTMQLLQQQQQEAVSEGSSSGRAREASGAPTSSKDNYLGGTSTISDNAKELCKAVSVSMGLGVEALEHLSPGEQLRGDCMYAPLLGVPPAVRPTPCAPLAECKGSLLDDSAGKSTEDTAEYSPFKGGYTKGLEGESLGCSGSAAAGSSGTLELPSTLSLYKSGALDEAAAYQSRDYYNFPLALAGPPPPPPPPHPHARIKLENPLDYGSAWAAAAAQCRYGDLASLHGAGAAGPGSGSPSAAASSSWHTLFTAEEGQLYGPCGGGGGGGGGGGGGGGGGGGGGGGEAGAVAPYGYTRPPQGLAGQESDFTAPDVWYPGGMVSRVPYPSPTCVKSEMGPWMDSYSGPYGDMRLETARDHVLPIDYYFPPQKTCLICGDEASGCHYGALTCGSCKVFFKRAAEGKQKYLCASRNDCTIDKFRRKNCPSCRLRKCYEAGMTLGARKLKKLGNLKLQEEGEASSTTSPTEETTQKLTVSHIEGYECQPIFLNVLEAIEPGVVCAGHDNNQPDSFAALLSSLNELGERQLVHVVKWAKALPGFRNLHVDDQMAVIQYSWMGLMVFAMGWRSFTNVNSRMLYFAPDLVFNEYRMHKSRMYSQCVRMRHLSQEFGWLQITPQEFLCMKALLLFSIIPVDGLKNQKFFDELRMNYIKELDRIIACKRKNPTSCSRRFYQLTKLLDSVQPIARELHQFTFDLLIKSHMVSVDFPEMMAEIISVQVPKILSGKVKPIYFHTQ

| SMILES | Potency [1] | Potency [2] | outcome [3] | Potency [4] | Potency [5] | Potency [6] | outcome [7] | outcome [8] | Potency [9] | Potency [10] | outcome [11] | outcome [12] | outcome [13] | Potency [14] | Potency [15] | outcome [16] | Potency [17] | Potency [18] | Potency [19] | Potency [20] |
| --- | --- | --- | --- | --- | --- | --- | --- | --- | --- | --- | --- | --- | --- | --- | --- | --- | --- | --- | --- | --- |
| Nc1cc(N)cc(C(=O)O)c1 | inactive | inactive | inactive | inactive | inactive | inactive | inactive | inactive | inactive | inactive | inactive | inactive | inactive |  |  |  |  |  |  |  |
| CCCCCCCCCCCCCCC | inactive | inactive | inactive | inactive | inactive | inactive | inactive | inactive | inactive | inactive | inactive | inactive | inactive | inactive | inactive | inactive |  |  |  |  |
| O=C(O)CCNC(=O)c1ccc(N=Nc2ccc(O)c(C(=O)O)c2)cc1 | inactive | inactive | inactive | inactive |  |  | inactive |  | inactive |  | inactive | inactive | inactive | inactive | inactive | inactive | inactive | inactive |  |  |
| CCCCNc1ccccc1 | inactive | inactive |  | inactive | inactive | inactive | inactive | inactive | inactive | inactive | inactive | inactive | inactive | inactive | inactive | inactive | inactive | inactive | inactive |  |
| COC(=O)[C@H]1[C@H]2C[C@@H]3c4[nH]c5cc(OC)ccc5c4CCN3C[C@H]2C[C@@H](OC(=O)COc2ccc(OC)cc2)[C@@H]1OC | inactive | inactive | inactive |  | inactive |  | inactive | inactive | inactive | inactive | inactive | inactive |  | inactive | inactive | inactive |  | inactive |  |  |
| Cc1onc(-c2ccccc2)c1-c1ccc(S(N)(=O)=O)cc1 | inactive | 18.8 µM (active) | inactive |  | inactive | inactive | inactive | inactive | inactive |  | inactive | inactive | inactive | inactive |  | inactive | inactive |  |  |  |
| N#CCN(CC#N)CCN(CC#N)CC#N | inactive | inactive |  | inactive | inactive | inactive | inactive | inactive | inactive | inactive | inactive | inactive | inactive | inactive | inactive | inactive | inactive |  |  | inactive |
| CC(C)(C)CC(C)(C)N | inactive | inactive |  | inactive | inactive | inactive | inactive | inactive |  | inactive | inactive | inactive | inactive | inactive |  |  | inactive |  |  | inactive |
